From PubChem BioAssay
A549 viability – A549 cytotoxicity, counter-screen for Nrf2 inhibitors; Potency, µM (titrated, usually from 46 µM), most hits filed as inhibitors; 390,000 compounds, 0.16% hits; A549 ARE-Fluc cells, CellTiter-Fluor viability, 18-24 h; AID 504648
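A549 ARE_Fluc cells in 5% FBS OPTI-MEM were exposed to compounds in concentration-response for 18-24 h at 37 deg C. Viability was read by CellTiter-Fluor fluorescence (Ex 405/Em 525) after 30 min, before the luciferase read.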
TGFb SMAD3 inh – inhibitors of TGF-b signaling; HepG2 CAGA-GFP TGF-b/SMAD3 reporter, GFP fluorescence, 18 h; TGF-beta stimulated, 500 pg/mL final; Potency, µM (series often up to 46.1 µM), hits mostly inhibitors; 410,000 compounds, 1.2% hits; also: nearly all actives have a fitted effect of over 65% in size
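HEPG2 CAGA-GFP, 1000 cells/well; 2 h settle, 37 C; cpd via pin tool; TGF-b 500 pg/mL final; 18 h, 37 C; GFP imaging ex488/em500-530; %Activity normalised to -TGF-b and +DMSO controls; CRC fit, curve class.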
HepG2 viability – HepG2 cytotoxicity, counter-screen for TGF-b inhibitors. HepG2 CAGA-GFP viability, ATP luminescence, 18 h. Potency, µM (top dose mostly 46.1 µM), usual class: cytotoxic. 410,000 compounds, 0.76% hits
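CellTiter-Glo luminescence gave cytotoxicity after 18 hours at 37 degrees C. The cells were HepG2 CAGA-GFP in 1% FBS DMEM, stimulated with 500 pg/mL TGF-beta after compound addition. %Activity was normalised to no-cell wells (complete cell-killing) and DMSO (no toxicity), and curves were fitted and classified.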
ATXN2 expr inh – reduces ATXN2 reporter expression in HEK-293 cells; 360,000 compounds, 0.72% hits; AID 1745845; Potency, µM (doses to about 57 µM), actives largely listed as inhibitors; HEK-293 ATXN2-luciferase reporter, luminescence, 24 h; also: nearly all actives have a fitted effect of over 55% in size
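ATXN2-luciferase reporter cells (luciferase flanked by upstream and downstream ATXN2 gene portions) were treated 24 h at 37 °C with compounds at up to 57 uM. SteadyGlo luminescence gave expression; GF-AFC fluorescence gave viability.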
Nrf2 inh – inhibitors of Nrf2 signaling; A549 ARE-Fluc reporter, luciferase luminescence, 18-24 h; Potency, µM (titrated, usually from 46 µM), actives largely listed as inhibitors; 360,000 compounds, 2.1% hits; AID 504444; also: nearly all actives have a fitted effect of over 60% in size
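Nrf2 function is reported as luminescence of an ARE-controlled luciferase in A549 cells. Compounds were tested at several concentrations, and a CellTiter-Fluor read on the same wells flagged cytotoxicity.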
ATXN viability – viability counter-screen for ATXN expression inhibitors | AID 651635 | S2 cells (HEK-293 line with an ATXN2-luciferase reporter) viability, CellTiter-Fluor protease fluorescence, 24 h | 400,000 compounds, 0.49% hits | Potency, µM (titrated, usually from 56.7 µM), usual class: cytotoxic; also: nearly all actives have a fitted effect of over 40% in size
Large screens that a line does not name were inactive; ! = not active in a repeat. An excerpt weighted towards active compounds, which were near 3.8% of everything screened. Calls follow the shape of the dose curve; as a rule, active = well fitted curve in the direction sought with a large enough effect; inconclusive = small, poorly fitted or top-dose-only effect, or another doubt; inactive = no such curve, though single readings can be large; an effect the other way counts as inactive or inconclusive.

CC1(C)OC2C(CO)OC(n3cnc4c(=S)nc[nH]c43)C2O1 (centres undefined)	none
CCN(CC)S(=O)(=O)c1ccc2c(c1)N(CC(=O)NCc1ccccc1)C(=O)C1CCCCN21 (centres undefined)	none (no result: Nrf2 inh)
O=C(NCCCCc1ccccc1)c1cccc(NC(=O)C2CCC2)c1	Nrf2 inh 16µM
Cc1ccc(CNc2ccc(-c3nc(-c4cccnc4)no3)cc2[N+](=O)[O-])cc1	Nrf2 inh 29.1µM
Cc1ccc(C(=O)OCC(=O)NC2CCCC2)cc1	none (no result: ATXN2 expr inh)
Cc1ccc(C(=O)NC(=S)Nc2ccc(Oc3ccc(Cl)cc3)cc2)cc1	Nrf2 inh inconclusive
C/C(=N\NC(=O)c1ccc(NS(=O)(=O)c2cccs2)cc1)c1ccccn1	ATXN2 expr inh inconclusive, Nrf2 inh inconclusive
COc1ccc(NC(=S)NNC(=O)c2nnn(-c3ccccc3)c2C)cc1	none
CN(C)CCCN=c1c2ccccc2n(C)c2[nH]c(=O)n(C)c(=O)c12	ATXN2 expr inh 17µM (no result: A549 viability, TGFb SMAD3 inh, HepG2 viability, Nrf2 inh, ATXN viability)
CC1=C(C(N)=O)C(c2ccc(C)cc2)n2nc(SCc3ccccc3F)nc2N1 (centres undefined)	TGFb SMAD3 inh inconclusive
O=S(=O)(c1ccc(OCC(O)CNC23CC4CC(CC(C4)C2)C3)c(Cl)c1)N1CCOCC1 (centres undefined)	TGFb SMAD3 inh inconclusive, HepG2 viability 12.6µM, ATXN2 expr inh inconclusive, ATXN viability inconclusive
CCn1c(SC(C)C(=O)NCc2ccco2)nnc1-c1ccccc1 (centres undefined)	none (no result: A549 viability, ATXN2 expr inh, Nrf2 inh, ATXN viability)
CC(C)n1c(-c2ccco2)csc1=Nc1cccnc1	Nrf2 inh 13µM
Cc1ccc(-c2nnc(C3CCN(S(=O)(=O)c4ccc(C)c(C)c4)CC3)o2)cc1	TGFb SMAD3 inh inconclusive (no result: ATXN2 expr inh, ATXN viability)
CCCCOc1ccc(CNC(=O)CCCN2C(=O)CSc3c2c(C)nn3-c2ccccc2)cc1	TGFb SMAD3 inh inconclusive, ATXN2 expr inh inconclusive, Nrf2 inh 29.1µM, ATXN viability inconclusive
CCc1ccc(C(O)c2ncc(-c3ccc(C(F)(F)F)cc3)[nH]2)cc1 (centres undefined)	TGFb SMAD3 inh 16µM (no result: A549 viability, Nrf2 inh)
COCCNC(=O)c1onc(CSc2cccc(OC)c2)c1C(=O)NCCOC	HepG2 viability 1µM
CCOC(=O)C1CCCN(C(=O)c2ccc3c(c2)N(Cc2ccccc2)C(=O)c2ccccc2S3=O)C1 (centres undefined)	TGFb SMAD3 inh 10µM, Nrf2 inh inconclusive
Cc1ccc(-c2noc(-c3c(C)noc3C)n2)cc1	HepG2 viability 0.89µM, Nrf2 inh inconclusive (no result: ATXN2 expr inh)
CC1CCCN(C(=O)N2c3ccccc3Sc3ccccc32)C1 (centres undefined)	A549 viability inconclusive, Nrf2 inh 16.4µM
CCc1nc2ccc(C(=O)N(C)C(C)C)cn2c1N(CC)Cc1cccc(Br)c1	ATXN viability inconclusive (no result: A549 viability, Nrf2 inh)
CCCC(=O)Oc1c(Sc2ccc(Cl)cc2)c(C)nn1-c1ccccc1	TGFb SMAD3 inh inconclusive (no result: ATXN2 expr inh, ATXN viability)
CSCCC(NS(=O)(=O)c1ccc(C)cc1)C(=O)NC1CCCCCC1 (centres undefined)	none
O=C(N/N=C/c1ccccc1)c1ccco1	Nrf2 inh inconclusive
CO[C@@H]1[C@@H](O[C@@H]2O[C@H](C)[C@@H](O[C@H]3C[C@@](C)(O)[C@@H](OC(=O)CC(C)C)[C@H](C)O3)[C@H](N(C)C)[C@H]2O)[C@@H](CC=O)C[C@@H](C)[C@@H](O)/C=C/C=C/C[C@@H](C)OC(=O)C[C@H]1O	none (no result: A549 viability, TGFb SMAD3 inh, HepG2 viability, ATXN2 expr inh, Nrf2 inh)
Cc1ccc(C(=O)N2CCOCC2)cc1S(=O)(=O)N1CCCCC1	none
CCC(=O)N1CCC1(C)C(=O)Nc1ncc(C)s1 (centres undefined)	none (no result: A549 viability, Nrf2 inh)
FC(F)(F)c1cc(CCN2CCNC[C@@H]2CC2CCCCC2)cc(C(F)(F)F)c1	A549 viability inconclusive, TGFb SMAD3 inh inconclusive, ATXN2 expr inh 22µM, Nrf2 inh inconclusive (no result: ATXN viability)
CCN(CC)c1ccc(/C=C/c2sc3ccccc3[n+]2CCCCI)cc1	TGFb SMAD3 inh 13µM (no result: A549 viability, ATXN2 expr inh, Nrf2 inh, ATXN viability)
CCOC(=O)c1c(C)[nH]c(CCC(=O)Nc2c(C)cccc2CC)c1C	none (no result: ATXN2 expr inh, Nrf2 inh, ATXN viability)
CCCCCCNC(=O)CNC(=S)N(Cc1cccs1)C1CCCCC1	A549 viability inconclusive, TGFb SMAD3 inh inconclusive, ATXN2 expr inh inconclusive, Nrf2 inh 16µM
CSCCC(NS(=O)(=O)c1ccccc1F)C(=O)NCCCn1nc(C)cc1C (centres undefined)	none
O=C(N/N=C\c1ccc([N+](=O)[O-])s1)c1cncc(Br)c1	A549 viability 23.1µM, TGFb SMAD3 inh 6.31µM, HepG2 viability 3.55µM, ATXN2 expr inh 10µM, Nrf2 inh 16.4µM, ATXN viability 28.2µM
CCOc1ccccc1NC(=O)c1c(NCc2sccc2C)sc2c1CCC(C)C2 (centres undefined)	none (no result: TGFb SMAD3 inh, ATXN2 expr inh, Nrf2 inh, ATXN viability)
COc1cccc(/C=N/Nc2nccnc2Cl)c1O	HepG2 viability 11µM, ATXN2 expr inh 5.6µM, ATXN viability inconclusive
C/C(=N/NC(=O)c1ccc2c(c1)OCO2)c1ccc(Br)s1	Nrf2 inh inconclusive, ATXN viability inconclusive (no result: ATXN2 expr inh)
CC[N+](C)(C)c1ccc(/C=C/c2ccnc3ccccc23)cc1	TGFb SMAD3 inh 11.2µM (no result: A549 viability, ATXN2 expr inh, Nrf2 inh, ATXN viability)
COc1ccc(NC(=O)Cn2c(=O)cc(C)c3c(C)nn(C)c32)cc1	none (no result: Nrf2 inh)
Nc1ccccc1O	TGFb SMAD3 inh inconclusive, HepG2 viability 16µM
Cc1ccc(C2CC(C(F)(F)F)n3nc(C(=O)NCc4c(C)nn(C)c4C)c(Cl)c3N2)cc1 (centres undefined)	TGFb SMAD3 inh 13µM, ATXN2 expr inh inconclusive, Nrf2 inh 12µM
Cc1ccc(CNC(=O)CCS(=O)(=O)c2cc3c(cc2Cl)NC(=O)CO3)cc1	Nrf2 inh 26µM!
Cc1ccc(NS(=O)(=O)c2cccc(Cl)c2)cc1C	none (no result: TGFb SMAD3 inh, HepG2 viability, ATXN2 expr inh, ATXN viability)
CC1=C(C(=O)O)CC(S(=O)(=O)O)C1(C)C (centres undefined)	ATXN viability inconclusive
Cc1cccc(NC(=O)COC(=O)c2cccc3c2C(=O)c2ccccc2C3=O)c1C	TGFb SMAD3 inh inconclusive, Nrf2 inh 14.6µM
Cc1ccc(C(=O)CSc2nnc3n2CCCCC3)s1	Nrf2 inh inconclusive
Cc1nc2ccccn2c1-c1csc(NCc2ccco2)n1	Nrf2 inh inconclusive, ATXN viability inconclusive
CN(Cc1ccc(Cl)c(Cl)c1)C(=O)C1=CC=CN2CCS(=O)(=O)N=C12	Nrf2 inh 8.2µM, ATXN viability inconclusive (no result: ATXN2 expr inh)
